# Assay outcomes (PubChem)
# NS1 inh: inhibitors of influenza NS1 protein function. Potency, µM (top dose mostly 46.1 µM). 0.4% of 270,000 active; calls by dose curve; also: actives are rising curves; nearly all actives have a fitted effect of over 50% in size
#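 Read-out: OD600 growth recovery of NS1-expressing budding yeast. Cells grown overnight at 30C in -URA glucose medium, washed, resuspended and diluted 1:100 in 2% galactose assay medium, pH 6.0. Same strain lacking NS1 served as positive control.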
# CHX counter: affects cycloheximide protein synthesis inhibition readout, counter-screen; cell reporter, cycloheximide protein synthesis inhibition counterscreen; max response, %; 12% of 300,000 active; AID 2314; in the data active = max response mostly above about 13%, no sharp cut-off; inactive = mostly below about 14%; also: read at 38.3 µM for the half of the compounds with a filed dose
# Shiga inhibitor: blocks Shiga toxin action in Vero cells. Vero cells, Shiga toxin protein synthesis inhibition reporter. inhibition, % at 38.7 µM. 9.2% of 290,000 active. AID 2315; in the data active = inhibition mostly above about 28%, no sharp cut-off; inactive = mostly below about 43%
# AmpC inh no detg: inhibitors of E. coli AmpC beta-lactamase without detergent | P00811 | Potency, µM (highest dose often 57.1 µM), usual class: inhibitors | 0.52% of 330,000 active | AmpC nitrocefin hydrolysis, absorbance 480 nm, 0.0001% Triton; also: nearly all actives have a fitted effect of over 20% in size
# Target sequence (P00811 whole entry, looked up): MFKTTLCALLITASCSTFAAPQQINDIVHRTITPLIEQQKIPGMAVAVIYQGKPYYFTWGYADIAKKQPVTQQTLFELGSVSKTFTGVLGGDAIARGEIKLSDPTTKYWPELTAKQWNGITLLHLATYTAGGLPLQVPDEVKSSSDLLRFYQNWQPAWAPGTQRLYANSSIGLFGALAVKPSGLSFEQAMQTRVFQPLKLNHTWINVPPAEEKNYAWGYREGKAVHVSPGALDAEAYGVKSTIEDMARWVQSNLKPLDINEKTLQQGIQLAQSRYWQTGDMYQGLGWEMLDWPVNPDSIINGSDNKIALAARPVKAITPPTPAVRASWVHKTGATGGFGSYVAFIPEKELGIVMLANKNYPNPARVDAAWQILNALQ
#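 AmpC (5.3 nM in the dispensed reagent) in 20 mM phosphate pH 7.0 with 0.01% (detergent screen) or 0.0001% Triton X-100 was preincubated with compounds for 15 min at room temperature. Nitrocefin was then added from an 800 uM solution, and hydrolysis was followed at 480 nm.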
# AmpC detergent: blocks E. coli AmpC beta-lactamase in detergent assay. AmpC hydrolysis of nitrocefin, absorbance 480 nm, 0.01% Triton. 0.041% of 370,000 active. Potency, µM (titrated, usually from 114 µM), actives largely listed as inhibitors. P00811. AID 485294; also: nearly all actives have a fitted effect of over 25% in size
#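 20 mM phosphate pH 7.0 + 0.01% (detergent screen) or 0.0001% Triton X-100; 5.3 nM AmpC reagent; cpd preinc 15 min RT; nitrocefin (800 uM stock) to start; A480 q20 s × 4 min; Activity was normalised to no-enzyme and no-compound control wells.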
# Numbers stand for hits; 0 = inactive; ? = inconclusive; - = no result shown; [ ] = dose if it differs, or a comment. The sample as a whole holds a higher share of hits than the screen did. Unless noted, calls follow the shape of the dose curve; as a rule, active = well fitted curve in the direction sought with a large enough effect; inconclusive = small, poorly fitted or top-dose-only effect, or another doubt; inactive = no such curve, though single readings can be large; an effect the other way counts as inactive or inconclusive.
SMILES,NS1 inh,CHX counter,Shiga inhibitor,AmpC inh no detg,AmpC detergent
COc1ccccc1OCc1cc(C(=O)NCCN2CCCC(O)C2)no1 (stereo unspecified),0,0,0,0,0
CCc1ccc(OCc2nnc(NC(=O)c3cccs3)s2)cc1,0,0,0,0,0
CN(CC(=O)Nc1cccc(S(=O)(=O)N2CCOCC2)c1)CC(=O)Nc1ccc(Cl)c(C(F)(F)F)c1,-,-,-,0,0
Nc1ccccc1Nc1cc(-c2ccccc2)[nH]n1,0,28.9,54.8,1.12µM,0
O=C(Nc1ccc(Cl)cc1C(=O)N1CCOCC1)c1ccco1,0,0,0,?,0
O=C(O)CCn1c(SCCOc2ccccc2)nc2ccccc21,0,14,-,0,0
O=C(NC1CC1)c1cc2c(s1)-c1ccccc1OC2,0,77,104,0,0
Nc1nc(SCc2nc(-c3ccccc3)no2)[nH]c(=O)c1-c1ccccc1,0,0,0,0,?
CCc1ccc(NC(=O)C(=O)c2ccccc2NC(C)=O)cc1,-,-,-,0,0
C/C(=N/OC(=O)c1ccc(C)cc1)c1cccs1,0,33,123,0,0
COc1ccc(C)cc1S(=O)(=O)N1CCC(C(=O)NCCc2ccccc2)CC1,0,0,0,0,0
N=c1oc2cc(O)ccc2cc1C(=O)Nc1ccc(Br)cc1,0,29,41,0,0
Cn1c(=O)c2cc(C(=O)N3CCN(c4ccc(Cl)cc4)CC3)sc2c2ccccc21,-,-,-,-,0
COCCCn1c(=S)[nH]c2sc3c(c2c1=O)CCCS3,-,39.9,90.8,0,0
O=c1ccn(Cc2ccccc2)c2ccccc12,0,0,0,0,0
O=C(N/N=C1/CCc2ccccc21)C1CC1,-,32.9,92.0,0,0
O=C(OCc1nc2ccccc2s1)[C@@H]1CCCN1S(=O)(=O)c1ccccc1F,0,25.8,0,0,0
Cc1cc(/C=C2/SC(=O)N(CC(=O)N3CCOCC3)C2=O)c(C)n1-c1ccccc1F,0,22,47,0,0
CSc1ccc(S(=O)(=O)NC2CC3CCC2C3)cc1 (stereo unspecified),0,0,-,0,0
O=C(N/N=C/c1c(O)n(CCC2=CCCCC2)c(=O)[nH]c1=O)c1ccccc1,0,27,0,0,0
Cc1ccc(NC(=O)Nc2cc(S(C)(=O)=O)ccc2Cl)cc1,0,36,78,0,0
CN(c1ccccc1C(=O)O)S(=O)(=O)c1ccc2[nH]c(=O)oc2c1,-,-,-,0,0
CCN1C(=NCC(C)C)N[C@@H](c2ccccc2)[C@H](C(=O)OC)[C@H]1C,0,0,0,0,0
CSc1ccc2c(c1)c(CCN)c(C)n2Cc1ccccc1Cl,0,-,-,-,-
Cc1ccc(N)c(N)c1,-,51,157,0,0
SMILES,NS1 inh,CHX counter,Shiga inhibitor,AmpC inh no detg,AmpC detergent
CCCCC1=CC2=CC(=O)C(C)(OC(=O)CC)C(=O)C2=CN1CCN1CCOCC1 (stereo unspecified),0,0,0,0,0
COc1ccc(CNCCC(c2ccc3c(c2)OCO3)c2ccccc2OC)cc1 (stereo unspecified),-,-,-,-,0
O=C(CCn1nnc2ccccc21)N/N=C\Cc1ccccc1,-,0,0,0,0
O=C(Nc1cccc(NC(=O)c2ccco2)c1)c1cccc(Br)c1,0,0,86,?,0
COCC(C)n1c(C)cc(C(=O)CSc2nnc(N)s2)c1C (stereo unspecified),0,24,0,0,0
CCCSc1nc(=O)c2c(n1C)NC(=O)CC2c1cccc(F)c1F (stereo unspecified),-,-,-,-,0
COC(=O)c1sc(N2C(=O)C(O)=C(C(=O)c3ccc(C)o3)C2c2ccc(OC)c(OC)c2)nc1C (stereo unspecified),?,0,0,0,0
COc1cc(C(=O)Nc2cc(C)ccn2)ccc1OCC(=O)N1CCOCC1,0,42,51,0,0
CN(C)c1ccc(CNc2nc(-c3ccco3)nn2S(C)(=O)=O)cc1,-,-,-,-,0
O=C(Nc1ccccc1O)c1cc2cc(Br)ccc2oc1=O,0,28,114,0,0
CC(=O)NCc1cn2c(C)csc2n1,0,0,0,0,0
CC(C)CNC(=O)N1CCN(S(=O)(=O)c2ccc3c(ccn3C)c2)CC1,-,-,-,-,0
COc1ccc(OCc2ccc(-c3nc(C#N)c(N4CCN(c5cccc(Cl)c5)CC4)o3)o2)cc1,-,-,-,-,0
CCOC(=O)c1c(C)oc2ncnc(Nc3cc(Cl)ccc3OC)c12,-,-,-,-,0
CCOC(=O)c1cnn(-c2ncnc3c2oc2ccccc23)c1N,0,15.9,0,0,?
